Laboratory results published in PubChem BioAssay AID1159580 (chemical genetic matrix, 2015).
Several values for one entry are separate records, joined by “and”; a condition that tells them apart may be missing. Equal entries are not always repeated. In all, about 5,500 compounds went through this assay and about 2,000 (36%) were called active. About 18% were inconclusive and are not listed. Cut-off read from the data, not from the text of the source: active = normalized growth mostly below about 0.91 (no sharp cut-off); inconclusive = no clear call, values can overlap the other calls; inactive = mostly above about 0.92. Some of the results follow.

Test: chemical genetic growth profiling, strain panel (AID 1159580);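 note: tested at 20 µM; growth read once vehicle control cultures reached saturation at 30 °C; 1 = growth at the plate median or of vehicle wells; lower values mean less growth of the strain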
Settings: S. cerevisiae deletion strains, growth OD

Measured: normalized growth

CN(C)C(=S)SSC(=S)N(C)C
inactive: locus YDL185W, strain tfp1, active compounds read low 0.967
active: locus YAL013W, strain DEP1, active compounds read low 0.0581 | locus YAL021C, strain ccr4, active compounds read low 0.0666 | locus YAL026C, strain drs2, active compounds read low 0.0601 | locus YAL030W, strain snc1, active compounds read low 0.0553 | locus YBL061C, strain skt5, active compounds read low 0.0618 | locus YBR009C, strain hhf1, active compounds read low 0.0687 | locus YBR021W, strain FUR4, active compounds read low 0.0817 | locus YBR023C, strain chs3, active compounds read low 0.061 | locus YBR171W, strain sec66, active compounds read low 0.074 | locus YBR229C, strain ROT2, active compounds read low 0.048 | locus YBR231C, strain swc5, active compounds read low 0.0647 | locus YBR279W, strain paf1, active compounds read low 0.0589 | locus YCL011C, strain gbp2, active compounds read low 0.0557 | locus YCL016C, strain dcc1, active compounds read low 0.0628 | locus YCL029C, strain bik1, active compounds read low 0.0606 | locus YCL061C, strain MRC1, active compounds read low 0.0642 | locus YCL069W, strain vba3, active compounds read low 0.0641 | locus YCR088W, strain abp1, active compounds read low 0.0578 | locus YDL005C, strain med2, active compounds read low 0.0735 | locus YDL035C, strain GPR1, active compounds read low 0.0496 | locus YDL040C, strain nat1, active compounds read low 0.0566 | locus YDL074C, strain BRE1, active compounds read low 0.08 | locus YDL101C, strain DUN1, active compounds read low 0.0541 | locus YDL134C, strain PPH21, active compounds read low 0.048 | locus YDL192W, strain arf1, active compounds read low 0.0606 | locus YDR001C, strain nth1, active compounds read low 0.0555 | locus YDR069C, strain doa4, active compounds read low 0.0622 | locus YDR101C, strain arx1, active compounds read low 0.0568 | locus YDR137W, strain rgp1, active compounds read low 0.0857 | locus YDR150W, strain NUM1, active compounds read low 0.0561 | locus YDR159W, strain sac3, active compounds read low 0.0951 | locus YDR162C, strain NBP2, active compounds read low 0.0528 | locus YDR195W, strain ref2 0.147 | locus YDR297W, strain sur2, active compounds read low 0.0586 | locus YDR318W, strain mcm21, active compounds read low 0.0615 | locus YDR334W, strain swr1, active compounds read low 0.0607 | locus YDR335W, strain msn5, active compounds read low 0.0573 | locus YDR388W, active compounds read low 0.0573 | locus YDR392W, strain spt3, active compounds read low 0.0953 | locus YDR502C, strain sam2, active compounds read low 0.0603 | locus YEL003W, strain gim4, active compounds read low 0.0529 | locus YEL037C, strain rad23, active compounds read low 0.0561 | locus YEL061C, strain CIN8 (second series), active compounds read low 0.06 | locus YEL061C, strain CIN8, active compounds read low 0.0482 | locus YER015W, strain faa2, active compounds read low 0.0644 | locus YER016W, strain bim1, active compounds read low 0.0587 | locus YER110C, active compounds read low 0.0744 | locus YER111C, strain swi4, active compounds read low 0.0843 | locus YER155C, strain BEM2 (second series), active compounds read low 0.0839 | locus YER155C, strain BEM2, active compounds read low 0.0634 | locus YER167W, strain BCK2, active compounds read low 0.0494 | locus YFR010W, strain ubp6, active compounds read low 0.067 | locus YGL078C, strain dbp3, active compounds read low 0.0559 | locus YGL086W, strain mad1, active compounds read low 0.0545 | locus YGL167C, strain pmr1, active compounds read low 0.0722 | locus YGL173C, strain kem1, active compounds read low 0.0644 | locus YGL227W, strain vid30, active compounds read low 0.0589 | locus YGL240W, strain doc1, active compounds read low 0.0761 | locus YGL248W, strain PDE1, active compounds read low 0.0464 | locus YGL253W, strain hxk2, active compounds read low 0.0521 | locus YGR078C, strain PAC10, active compounds read low 0.0501 | locus YGR135W, strain pre9, active compounds read low 0.0684 | locus YGR229C, strain SMI1, active compounds read low 0.0575 | locus YGR252W, strain gcn5, active compounds read low 0.158 | locus YHR013C, strain ard1, active compounds read low 0.107 | locus YHR027C, strain rpn1, active compounds read low 0.0609 | locus YHR030C, strain SLT2, active compounds read low 0.0503 and 0.115 | locus YHR079C, strain IRE1 (second series), active compounds read low 0.0559 | locus YHR079C, strain IRE1, active compounds read low 0.109 | locus YHR094C, strain hxt1, active compounds read low 0.0581 | locus YHR129C, strain ARP1, active compounds read low 0.0536 | locus YHR142W, strain chs7, active compounds read low 0.0711 | locus YHR200W, strain rpn10, active compounds read low 0.0592 | locus YIL066C, strain RNR3, active compounds read low 0.0523 | locus YIL073C, strain SPO22, active compounds read low 0.0945 | locus YIL125W, strain kgd1, active compounds read low 0.0556 | locus YIR030C, strain dcg1, active compounds read low 0.0579 | locus YJL092W, strain hpr5, active compounds read low 0.0561 | locus YJL095W, strain BCK1 (second series), active compounds read low 0.057 | locus YJL095W, strain BCK1, active compounds read low 0.049 and 0.102 | locus YJL115W, strain asf1, active compounds read low 0.0685 | locus YJL129C, strain trk1, active compounds read low 0.0884 | locus YJL134W, strain LCB3, active compounds read low 0.0489 | locus YJL154C, strain vps35, active compounds read low 0.0623 | locus YJL164C, strain tpk1, active compounds read low 0.0632 | locus YJL166W, strain qcr8, active compounds read low 0.0627 | locus YJL168C, strain set2, active compounds read low 0.0598 | locus YJL187C, strain SWE1 (second series), active compounds read low 0.0476 | locus YJL187C, strain SWE1, active compounds read low 0.0566 | locus YJR043C, strain POL32, active compounds read low 0.0614 | locus YJR066W, strain TOR1, active compounds read low 0.00175
